According to PubChem BioAssay (NCI):
This is part of a sample that, as a whole, favours compounds with a hit. Of some 83,000 tested, about 20% had one in any assay.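 Note: values are percent growth. 100 is the growth of untreated cells, values between 100 and 0 indicate rising inhibition; between -100 and 0 indicates cell death.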 Active and inactive are the calls of the source. How the source made its calls: active means growth percent below 10; inactive means the rest.

Experiments:
Test in all cases: NCI-60 one-dose screen, 48 h (100 = growth as untreated, 0 = no growth, -100 = all killed)
Conditions in all cases: 10 µM unless noted
EKVX NSCLC = test system: EKVX NSCLC
SN12C renal = test system: SN12C renal
UO-31 renal = test system: UO-31 renal
TK-10 renal = test system: TK-10 renal
ACHN renal = test system: ACHN renal
CAKI-1 renal = test system: CAKI-1 renal
A498 renal = test system: A498 renal
CCRF-CEM leukemia = test system: CCRF-CEM leukemia
MOLT-4 leukemia = test system: MOLT-4 leukemia
SR leukemia = test system: SR leukemia
RPMI-8226 leukemia = test system: RPMI-8226 leukemia
OVCAR-8 ovarian = test system: OVCAR-8 ovarian
OVCAR-5 ovarian = test system: OVCAR-5 ovarian
OVCAR-4 ovarian = test system: OVCAR-4 ovarian
SK-OV-3 ovarian = test system: SK-OV-3 ovarian
IGROV1 ovarian = test system: IGROV1 ovarian
OVCAR-3 ovarian = test system: OVCAR-3 ovarian
NCI/ADR-RES ovarian = test system: NCI/ADR-RES ovarian

Measured: growth

CCCCCCCC12Cc3ccccc3C1=Nc1c(c3ccccc3n1C)C2=O (stereo unspecified)
inactive: EKVX NSCLC 98.8% | SN12C renal 92.1% | UO-31 renal 57.5% | TK-10 renal 102% | ACHN renal 93.3% | CAKI-1 renal 79.7% | A498 renal 86.4% | CCRF-CEM leukemia 83.6% | MOLT-4 leukemia 78.3% | SR leukemia 82.6% | RPMI-8226 leukemia 91.8% | OVCAR-8 ovarian 85.2% | OVCAR-5 ovarian 86.5% | OVCAR-4 ovarian 97.4% | SK-OV-3 ovarian 81.6% | IGROV1 ovarian 69.5% | OVCAR-3 ovarian 92.9% | NCI/ADR-RES ovarian 94.2%

Cc1cc(Nc2cc(N3CCN(C)CC3)nc(/C=C/c3ccccc3)n2)n[nH]1
inactive: EKVX NSCLC 36.1% | SN12C renal 11.7% | CCRF-CEM leukemia 13.8% | RPMI-8226 leukemia 28.3% | OVCAR-8 ovarian 36.1% | OVCAR-5 ovarian 13.2% | OVCAR-4 ovarian 41% | OVCAR-3 ovarian 43.8% | NCI/ADR-RES ovarian 15.7%
active: UO-31 renal -53.8% | TK-10 renal -0.298% | ACHN renal 0.23% | CAKI-1 renal -45.3% | A498 renal -86.7% | MOLT-4 leukemia -5.35% | SR leukemia -13.6% | SK-OV-3 ovarian 3.69% | IGROV1 ovarian -30.7%

c1cn2cc(-c3ccc4cn[nH]c4c3)nc(Nc3ccc(N4CCOCC4)cc3)c2n1
active: OVCAR-4 ovarian 3.99%
inactive: EKVX NSCLC 83.9% | SN12C renal 41.3% | UO-31 renal 65.1% | TK-10 renal 76.1% | ACHN renal 39% | CAKI-1 renal 39.4% | A498 renal 68.7% | CCRF-CEM leukemia 66.9% | MOLT-4 leukemia 61.8% | SR leukemia 50% | RPMI-8226 leukemia 63.4% | OVCAR-8 ovarian 20% | OVCAR-5 ovarian 64.2% | SK-OV-3 ovarian 21% | IGROV1 ovarian 58.7% | OVCAR-3 ovarian 71.9% | NCI/ADR-RES ovarian 39.2%

Cc1c(NC(=O)OC[C@@H]2COCCN2)cn2ncnc(Nc3ccc4c(cnn4Cc4cccc(F)c4)c3)c12
active: EKVX NSCLC 4.4% | SN12C renal 0.74% | UO-31 renal -40.5% | TK-10 renal -7.43% | ACHN renal -0.373% | CAKI-1 renal -2.81% | A498 renal -68.8% | CCRF-CEM leukemia 6.97% | MOLT-4 leukemia 1.8% | SR leukemia -4.38% | RPMI-8226 leukemia 5.44% | OVCAR-8 ovarian -4.01% | OVCAR-5 ovarian 7.38% | SK-OV-3 ovarian -9.89% | IGROV1 ovarian -4.73%
inactive: OVCAR-4 ovarian 24% | OVCAR-3 ovarian 12.8% | NCI/ADR-RES ovarian 19.8%

CNC(=O)c1cc(COc2nnc(Nc3ccc(Cl)cc3)c3ccoc23)ccn1
inactive: EKVX NSCLC 56.7% | SN12C renal 38.9% | TK-10 renal 33% | ACHN renal 23.4% | CAKI-1 renal 28.2% | A498 renal 62.6% | CCRF-CEM leukemia 98.2% | MOLT-4 leukemia 73.6% | SR leukemia 61.3% | RPMI-8226 leukemia 89.9% | OVCAR-8 ovarian 14.3% | OVCAR-5 ovarian 23.5% | IGROV1 ovarian 24.7% | OVCAR-3 ovarian 46.6% | NCI/ADR-RES ovarian 15.2%
active: UO-31 renal -3.27% | OVCAR-4 ovarian -38.4% | SK-OV-3 ovarian -60.8%

CC(C)NC[C@@H](C(=O)N1CCN(c2ncnc3c2[C@H](C)C[C@H]3O)CC1)c1ccc(Cl)cc1
active: A498 renal -21.7% | SK-OV-3 ovarian -9.72% | IGROV1 ovarian 0.674%
inactive: EKVX NSCLC 72% | SN12C renal 64.4% | UO-31 renal 53.7% | TK-10 renal 32.2% | ACHN renal 68.7% | CAKI-1 renal 45.1% | CCRF-CEM leukemia 22.5% | MOLT-4 leukemia 23.3% | SR leukemia 45.5% | RPMI-8226 leukemia 61.2% | OVCAR-8 ovarian 68.3% | OVCAR-5 ovarian 54.4% | OVCAR-4 ovarian 77.5% | OVCAR-3 ovarian 49.7% | NCI/ADR-RES ovarian 84.2%

CC[C@H](CO)Nc1nc(NCc2ccccc2)c2ncn(C(C)C)c2n1
inactive: EKVX NSCLC 72.3% | SN12C renal 73.4% | UO-31 renal 55.4% | TK-10 renal 92.4% | ACHN renal 46.8% | CAKI-1 renal 48% | A498 renal 71.3% | CCRF-CEM leukemia 65.9% | MOLT-4 leukemia 49.6% | RPMI-8226 leukemia 85.5% | OVCAR-8 ovarian 63.8% | OVCAR-5 ovarian 50.9% | OVCAR-4 ovarian 73.2% | SK-OV-3 ovarian 102% | IGROV1 ovarian 49% | OVCAR-3 ovarian 65.2% | NCI/ADR-RES ovarian 71.4%
active: SR leukemia 7.1%

C[C@]12O[C@H](C[C@]1(O)CO)n1c3ccccc3c3c4c(c5c6ccccc6n2c5c31)CNC4=O
active: EKVX NSCLC -8.26% | SN12C renal -42% | UO-31 renal -63.1% | TK-10 renal -81.5% | ACHN renal -8.21% | CAKI-1 renal -96.5% | A498 renal -96.1% | CCRF-CEM leukemia 0.654% | MOLT-4 leukemia -18% | SR leukemia -14.4% | RPMI-8226 leukemia -41.3% | OVCAR-8 ovarian -32.5% | OVCAR-5 ovarian 4.92% | OVCAR-4 ovarian -23% | SK-OV-3 ovarian -46.3% | IGROV1 ovarian -26.3% | OVCAR-3 ovarian 0.931% | NCI/ADR-RES ovarian -38.1%

Cc1cn(-c2cc(NC(=O)c3ccc(C)c(Nc4nccc(-c5cccnc5)n4)c3)cc(C(F)(F)F)c2)cn1
inactive: EKVX NSCLC 69.6% | SN12C renal 66.9% | TK-10 renal 75.1% | ACHN renal 55.8% | CAKI-1 renal 50.6% | A498 renal 82.2% | CCRF-CEM leukemia 36.2% | MOLT-4 leukemia 42.9% | RPMI-8226 leukemia 37.9% | OVCAR-8 ovarian 42.6% | OVCAR-5 ovarian 57% | OVCAR-4 ovarian 51.8% | SK-OV-3 ovarian 119% | OVCAR-3 ovarian 92.6% | NCI/ADR-RES ovarian 31.6%
active: UO-31 renal -3.45% | SR leukemia 8.24% | IGROV1 ovarian -44.4%

CNS(=O)(=O)Nc1nccc(Cc2c(C)c3ccc(Oc4ncccn4)cc3oc2=O)c1F
inactive: EKVX NSCLC 55% | SN12C renal 73.1% | UO-31 renal 53.8% | TK-10 renal 34.1% | ACHN renal 56.8% | CAKI-1 renal 44.7% | CCRF-CEM leukemia 84.4% | MOLT-4 leukemia 76.2% | SR leukemia 58.3% | RPMI-8226 leukemia 55.3% | OVCAR-8 ovarian 63.2% | OVCAR-5 ovarian 20.4% | OVCAR-4 ovarian 55% | SK-OV-3 ovarian 53.3% | IGROV1 ovarian 28.7% | OVCAR-3 ovarian 76.2% | NCI/ADR-RES ovarian 70.6%
active: A498 renal -17.2%

Cc1c(Cn2c(C)nc3c(C(=O)O)cc(N4CCOCC4)cc32)cccc1C(F)(F)F
active: A498 renal -17%
inactive: EKVX NSCLC 101% | SN12C renal 95.7% | UO-31 renal 47% | TK-10 renal 84.1% | ACHN renal 77.1% | CAKI-1 renal 91.7% | CCRF-CEM leukemia 79.6% | MOLT-4 leukemia 60.2% | SR leukemia 75.7% | RPMI-8226 leukemia 104% | OVCAR-8 ovarian 92.1% | OVCAR-5 ovarian 101% | OVCAR-4 ovarian 96.2% | SK-OV-3 ovarian 96% | IGROV1 ovarian 114% | OVCAR-3 ovarian 87.2% | NCI/ADR-RES ovarian 62.1%

CC(=O)c1c(C)c2cnc(Nc3ccc(N4CCNCC4)cn3)nc2n(C2CCCC2)c1=O
active: SR leukemia -18.7%
inactive: EKVX NSCLC 58.8% | SN12C renal 37.1% | UO-31 renal 20.2% | TK-10 renal 32.4% | ACHN renal 17.1% | CAKI-1 renal 26.3% | A498 renal 31.7% | CCRF-CEM leukemia 12.2% | MOLT-4 leukemia 11% | RPMI-8226 leukemia 28.2% | OVCAR-8 ovarian 52.3% | OVCAR-5 ovarian 37.8% | OVCAR-4 ovarian 62% | SK-OV-3 ovarian 36.5% | IGROV1 ovarian 27.2% | OVCAR-3 ovarian 74.6% | NCI/ADR-RES ovarian 72.4%

NC(=O)Nc1cc(-c2cccc(F)c2)sc1C(=O)N[C@H]1CCCNC1
inactive: OVCAR-4 ovarian 25.5% | NCI/ADR-RES ovarian 10%
active: EKVX NSCLC 4.42% | SN12C renal -5.05% | UO-31 renal -95.4% | TK-10 renal -66.3% | ACHN renal 3.94% | CAKI-1 renal -82.3% | A498 renal -83.7% | CCRF-CEM leukemia 4.63% | MOLT-4 leukemia 2.79% | SR leukemia -6.47% | RPMI-8226 leukemia 6.16% | OVCAR-8 ovarian -15.2% | OVCAR-5 ovarian 2.28% | SK-OV-3 ovarian -46.4% | IGROV1 ovarian -50.5% | OVCAR-3 ovarian -1.15%

CCCNC(=O)c1cn2ncnc(Nc3cc(C(=O)NC4CC4)ccc3C)c2c1C
inactive: EKVX NSCLC 87.2% | SN12C renal 88.4% | UO-31 renal 45.2% | TK-10 renal 104% | ACHN renal 58.6% | CAKI-1 renal 67.6% | A498 renal 56.9% | CCRF-CEM leukemia 73.9% | MOLT-4 leukemia 92.6% | SR leukemia 73.6% | RPMI-8226 leukemia 75.9% | OVCAR-8 ovarian 77.8% | OVCAR-5 ovarian 17.6% | OVCAR-4 ovarian 92.1% | SK-OV-3 ovarian 70.5% | IGROV1 ovarian 42.4% | OVCAR-3 ovarian 103% | NCI/ADR-RES ovarian 66.9%

c1cc(OCCN2CCCCC2)cc(-c2n[nH]c3ccc(-c4ncn[nH]4)cc23)c1
active: SR leukemia 7.19%
inactive: EKVX NSCLC 76.7% | SN12C renal 68.2% | UO-31 renal 25.1% | TK-10 renal 74.5% | ACHN renal 62.7% | CAKI-1 renal 26.6% | A498 renal 71% | CCRF-CEM leukemia 84.9% | MOLT-4 leukemia 27% | RPMI-8226 leukemia 58.4% | OVCAR-8 ovarian 72.2% | OVCAR-5 ovarian 56.5% | OVCAR-4 ovarian 62.7% | SK-OV-3 ovarian 31.8% | IGROV1 ovarian 30.9% | OVCAR-3 ovarian 69% | NCI/ADR-RES ovarian 89.7%

O=C1C=CC2(NN=C(c3ccccc3)N2c2ccccc2)c2cccc(O)c21 (stereo unspecified)
active: SN12C renal 7.23%
inactive: EKVX NSCLC 57.9% | UO-31 renal 22.1% | TK-10 renal 91.6% | ACHN renal 55.2% | CAKI-1 renal 81.7% | A498 renal 103% | CCRF-CEM leukemia 76.5% | MOLT-4 leukemia 71.7% | SR leukemia 38.5% | RPMI-8226 leukemia 65.5% | OVCAR-8 ovarian 62.2% | OVCAR-5 ovarian 39.9% | OVCAR-4 ovarian 40.8% | SK-OV-3 ovarian 91.2% | IGROV1 ovarian 53.8% | OVCAR-3 ovarian 11.3% | NCI/ADR-RES ovarian 42.2%

O=c1sn(-c2cccc3ccccc23)c(=O)n1Cc1ccccc1
inactive: EKVX NSCLC 108% | SN12C renal 94.8% | UO-31 renal 86.3% | TK-10 renal 95.5% | ACHN renal 106% | CAKI-1 renal 99% | A498 renal 102% | CCRF-CEM leukemia 64.9% | MOLT-4 leukemia 39.1% | SR leukemia 38.7% | RPMI-8226 leukemia 76.8% | OVCAR-8 ovarian 94.4% | OVCAR-5 ovarian 112% | OVCAR-4 ovarian 107% | SK-OV-3 ovarian 83% | IGROV1 ovarian 98.2% | OVCAR-3 ovarian 99.4% | NCI/ADR-RES ovarian 107%
